Measurements as given in PubChem BioAssay (EPA / NIEHS).
Active and inactive are the calls of the source. The calls were made as follows: active = hit-call score of the fitted dose curve at least 0.9, where 1 is the maximum; inactive = score below 0.9.

Assays:
Details in all cases: mRNA level, 48 h; actives raise or lower the signal
[1] = read-out: cysteine-aspartic acid protease (CASP8), CASP8 (gene 841); assay: LTEA_HepaRG_CASP8: Life Technologies and Expression Analysis (LTEA) Assay for cysteine-aspartic acid protease (CASP8) using HepaRG (AID 2283480)
Method in brief: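 CASP8 transcript measured by TaqMan qRT-PCR with ACTB/GAPDH/POLR2A normalization, after 48 h chemical exposure of HepaRG cells in serum-free induction medium. Eight concentrations, top 100 uM, half-log steps, 0.5% DMSO vehicle; fits in both directions versus DMSO.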

[2] = read-out: Cytochrome P450 (CYP2B6), CYP2B6 (gene 1555); assay: LTEA_HepaRG_CYP2B6: Life Technologies and Expression Analysis (LTEA) Assay for Cytochrome P450 (CYP2B6) using HepaRG (AID 2283481)
Method in brief: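 Differentiated HepaRG cells, serum-free induction medium, exposed 48 h in duplicate to 8-point half-log concentrations from 100 uM in 0.5% DMSO. CYP2B6 mRNA by qRT-PCR, normalized to ACTB, GAPDH, POLR2A; bidirectional fit versus DMSO.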

[3] = read-out: Cytochrome P450 2C19 (Homo sapiens) (UniProt P33261); assay: LTEA_HepaRG_CYP2C19: Life Technologies and Expression Analysis (LTEA) Assay for CYP2C19 using HepaRG (AID 2283482)
Method in brief: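 Differentiated human HepaRG cells were exposed for 48 h in serum-free induction medium to 8 concentrations (top 100 uM, half-log steps, 0.5% DMSO). CYP2C19 mRNA was measured by qRT-PCR, normalized to ACTB/GAPDH/POLR2A, and fitted bidirectionally against DMSO.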

CYP2C8 (gene 1558) = assay: LTEA_HepaRG_CYP2C8: Life Technologies and Expression Analysis (LTEA) Assay for CYP2C8 using HepaRG (AID 2283483)
Method in brief: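 CYP2C8 expression measured by TaqMan qRT-PCR and normalized to three housekeeping genes. HepaRG cultures were treated for 48 h with an eight-point half-log series topping at 100 uM, vehicle 0.5% DMSO, duplicates; fitted both directions against DMSO.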

CYP2C9 (gene 1559) = assay: LTEA_HepaRG_CYP2C9: Life Technologies and Expression Analysis (LTEA) Assay for CYP2C9 using HepaRG (AID 2283484)
Method in brief: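 CYP2C9 transcript level, quantified by TaqMan qRT-PCR against three housekeeping genes, was fitted bidirectionally relative to 0.5% DMSO. HepaRG cultures were treated 48 h, in duplicate, at eight half-log concentrations topping at 100 uM.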

CYP2E1 (gene 1571) = assay: LTEA_HepaRG_CYP2E1: Life Technologies and Expression Analysis (LTEA) Assay for CYP2E1 using HepaRG (AID 2283485)
Method in brief: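 Assay uses 48 h exposure of HepaRG hepatic cells, eight concentrations to 100 uM. Expression of CYP2E1 is quantified by TaqMan qRT-PCR with ACTB, GAPDH and POLR2A normalization; curves fitted in both directions relative to vehicle.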

CYP4A11 (gene 1579) = assay: LTEA_HepaRG_CYP4A11: Life Technologies and Expression Analysis (LTEA) Assay for CYP4A11 using HepaRG (AID 2283486)
Method in brief: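 Differentiated HepaRG cells, serum-free induction medium, exposed 48 h in duplicate to 8-point half-log series from 100 uM in 0.5% DMSO. CYP4A11 mRNA measured by qRT-PCR, normalized to ACTB, GAPDH, POLR2A; bidirectional fit versus DMSO.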

[4] = read-out: Cytochrome P450 3A4 (Homo sapiens) (UniProt P08684); assay: LTEA_HepaRG_CYP3A4: Life Technologies and Expression Analysis (LTEA) Assay for CYP3A4 using HepaRG (AID 2283487)
Method in brief: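 Differentiated HepaRG cells, plated 48 h, then dosed 48 h in serum-free induction medium with 0.5% DMSO, 8 half-log concentrations up to 100 uM, duplicate. CYP3A4 mRNA by qRT-PCR, normalized to ACTB/GAPDH/POLR2A; bidirectional fit versus DMSO.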

[5] = read-out: DNA damage-inducible transcript 3 (DDIT3), DDIT3 (gene 1649); assay: LTEA_HepaRG_DDIT3: Life Technologies and Expression Analysis (LTEA) Assay for DNA damage-inducible transcript 3 (DDIT3) using HepaRG (AID 2283488)
Method in brief: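 Eight-point concentration-response (100 uM highest, half-log dilutions) in HepaRG, 48 h, duplicate wells. Endpoint: qRT-PCR mRNA, normalized (ACTB, GAPDH, POLR2A), bidirectional fitting with DMSO as baseline.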

Measured: AC50

Cytochrome P450 3A4 (Homo sapiens), sequence (P08684 whole entry, looked up): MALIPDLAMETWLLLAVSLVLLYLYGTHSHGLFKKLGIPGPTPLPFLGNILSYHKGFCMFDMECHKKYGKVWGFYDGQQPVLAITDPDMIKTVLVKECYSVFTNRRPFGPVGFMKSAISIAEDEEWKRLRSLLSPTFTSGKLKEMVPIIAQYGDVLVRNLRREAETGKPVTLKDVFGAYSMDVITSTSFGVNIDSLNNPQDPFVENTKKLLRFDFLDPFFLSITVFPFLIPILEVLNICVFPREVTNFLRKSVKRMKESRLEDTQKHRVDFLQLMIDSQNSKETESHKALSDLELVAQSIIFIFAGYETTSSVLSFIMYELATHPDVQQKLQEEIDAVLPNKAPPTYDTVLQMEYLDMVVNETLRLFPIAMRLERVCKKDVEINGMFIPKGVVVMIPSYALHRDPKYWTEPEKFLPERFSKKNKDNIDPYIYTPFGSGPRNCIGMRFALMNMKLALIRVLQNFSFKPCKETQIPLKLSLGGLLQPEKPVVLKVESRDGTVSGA
Cytochrome P450 2C19 (Homo sapiens), sequence (P33261 whole entry, looked up): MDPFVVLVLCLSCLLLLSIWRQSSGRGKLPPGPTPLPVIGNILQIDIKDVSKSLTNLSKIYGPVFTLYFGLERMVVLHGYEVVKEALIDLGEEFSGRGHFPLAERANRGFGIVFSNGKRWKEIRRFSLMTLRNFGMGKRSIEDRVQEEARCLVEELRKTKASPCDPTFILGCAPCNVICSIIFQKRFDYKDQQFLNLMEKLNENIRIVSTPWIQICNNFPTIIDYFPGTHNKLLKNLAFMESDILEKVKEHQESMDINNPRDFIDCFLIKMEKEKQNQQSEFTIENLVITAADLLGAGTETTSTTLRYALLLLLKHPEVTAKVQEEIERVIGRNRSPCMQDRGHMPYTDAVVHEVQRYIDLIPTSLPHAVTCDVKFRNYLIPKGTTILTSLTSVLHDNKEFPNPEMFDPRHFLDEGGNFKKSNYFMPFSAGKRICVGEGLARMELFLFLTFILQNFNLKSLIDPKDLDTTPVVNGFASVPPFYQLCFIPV

CCOC(=O)C(C)OC(=O)c1cc(Oc2ccc(C(F)(F)F)cc2Cl)ccc1[N+](=O)[O-] (configuration not stated)
active: [2] 11.5 µM | [3] 12.9 µM | CYP2C8 (gene 1558) 12.8 µM | CYP2E1 (gene 1571) 36.6 µM | CYP4A11 (gene 1579) 0.598 µM | [4] 4.78 µM
inactive: [1] | CYP2C9 (gene 1559) | [5]

N#Cc1c(Cl)cccc1Cl
active: [2] 12.1 µM
inactive: all other assays above

Clc1cccc(C(Cl)(Cl)Cl)n1
active: [2] 2.9 µM
inactive: all other assays above

CCNC(=O)NC(=O)C(C#N)=NOC
active: [2] 3.37 µM | CYP2E1 (gene 1571) 50 µM | [5] 11.6 µM
inactive: all other assays above

COP(=S)(OC)Oc1ccc([N+](=O)[O-])c(C)c1
active: [2] 4.75 µM
inactive: all other assays above

Nc1c(Cl)c(Cl)nc(C(=O)O)c1Cl
inactive: all assays above

CC(C)(C)C(=O)C(Oc1ccc(Cl)cc1)n1cncn1 (configuration not stated)
active: [2] 5.18 µM | [3] 10.7 µM | CYP2C8 (gene 1558) 15.4 µM | CYP2E1 (gene 1571) 31.1 µM | CYP4A11 (gene 1579) 50 µM | [4] 2.67 µM
inactive: [1] | CYP2C9 (gene 1559) | [5]

Nc1cnn(-c2ccccc2)c(=O)c1Cl
active: [2] 17.1 µM | CYP2E1 (gene 1571) 9.92 µM | [4] 17.6 µM
inactive: all other assays above

COCc1cnc(C2=NC(C)(C(C)C)C(=O)N2)c(C(=O)O)c1 (configuration not stated)
inactive: all assays above

CS(=O)(=O)c1ccc(C(=O)C2C(=O)CCCC2=O)c([N+](=O)[O-])c1
inactive: all assays above

O=C1C2CC=CCC2C(=O)N1SC(Cl)(Cl)Cl (configuration not stated)
inactive: all assays above

CC1(C)CON(Cc2ccccc2Cl)C1=O
inactive: [1] | CYP2C9 (gene 1559) | CYP4A11 (gene 1579) | [5]
active: [2] 2.45 µM | [3] 6.15 µM | CYP2C8 (gene 1558) 12.8 µM | CYP2E1 (gene 1571) 31.4 µM | [4] 5.64 µM

O=c1n(Cl)c(=O)n(Cl)c(=O)n1Cl
inactive: all assays above

CC(C)Nc1nc(Cl)nc(NC(C)C)n1
active: [2] 2.93 µM | [3] 4.74 µM | CYP2E1 (gene 1571) 37.8 µM | [4] 7.35 µM
inactive: all other assays above

COP(=S)(OC)SCn1nnc2ccccc2c1=O
active: [2] 6.27 µM | [3] 40.9 µM | [4] 25 µM
inactive: all other assays above

N#Cc1c[nH]cc1-c1cccc2c1OC(F)(F)O2
inactive: [1] | CYP2C8 (gene 1558) | [5]
active: [2] 32 µM | [3] 93.5 µM | CYP2C9 (gene 1559) 50 µM | CYP2E1 (gene 1571) 76 µM | CYP4A11 (gene 1579) 85.2 µM | [4] 9.76 µM

COC(=O)c1c(C(F)F)nc(C(F)(F)F)c(C2=NCCS2)c1CC(C)C
active: [2] 19.7 µM | [3] 50 µM | CYP2C8 (gene 1558) 50 µM | CYP2E1 (gene 1571) 10.3 µM | [4] 4.46 µM
inactive: [1] | CYP2C9 (gene 1559) | CYP4A11 (gene 1579) | [5]

CCOc1nc(C(Cl)(Cl)Cl)ns1
inactive: CYP2C9 (gene 1559) | CYP2E1 (gene 1571) | [4]
active: [1] 1.08 µM | [2] 1.28 µM | [3] 14.9 µM | CYP2C8 (gene 1558) 1.14 µM | CYP4A11 (gene 1579) 1.12 µM | [5] 1.61 µM
